SMN2 splice up – SMN2 splice variant enhancement; HEK293 SMN2-luciferase splicing reporter, luminescence, 30-36 h; Potency, µM (highest dose often 46.1 µM), for the others: at the highest dose activity change, positive = activation, actives largely listed as activators; 210,000 compounds, 2.8% hits; AID 1458; note: % of control where 0% means no effect; nearly all actives have a fitted effect of over 55% in size
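qHTS luciferase splicing reporter: luminescence rises when SMN2 exon 7 is included in transfected HEK293 cells. Compound exposure lasted 30-36 h at 37C, with 4.5 mM final sodium butyrate as control, followed by a ONE-Glo read.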
ELG1 genotox – induces genotoxicity in HEK293T cells with luciferase-tagged ELG1; HEK293T ELG1-luciferase reporter, luminescence, 16 h; Potency, µM (top dose mostly 46 µM), for the others: at the top dose activity change, positive = activation, hits mostly activators; 330,000 compounds, 1.3% hits; AID 504466; note: % of control where 0% means no effect; nearly all actives have a fitted effect of over 60% in size
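HEK293T cells expressing luciferase-tagged ELG1 were treated with compound or DMSO for 16 hr at 37°C. Luciferase activity was then read after 30 min with ONE-Glo at room temperature; rising signal flags genetic stress.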
Rab9 promoter act – activators of Rab9 promoter | Huh7 Rab9 promoter-luciferase reporter, luminescence, 24 h | Potency, µM (series often up to 9.22 µM), without a hit: top-dose activation, negative = inhibition, actives largely listed as activators | 320,000 compounds, 2.8% hits; note: % of control where 0% means no effect; nearly all actives have a fitted effect of over 60% in size
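Stable Rab9-luc Huh7, 1500 cells/well, 2 h settle; cmpd in DMSO, 24 h, 37 °C/5% CO2; luciferase reagent 10 min RT; luminescence.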
Luc counter – counter-screen: inhibitors of Kinase-Glo firefly luciferase. Q27757. Potency, µM (titrated, usually from 38.3 µM), for the others: at the top dose activity change, negative = inhibition, usual class: inhibitors. AID 1379. Kinase-Glo luciferase, ATP luminescence, 8 min. 200,000 compounds, 0.28% hits; note: % is set by controls: 0 for no effect and ±100 for the full control effect; nearly all actives have a fitted effect of over 60% in size
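Kinase-Glo luciferase light output from ATP and luciferin was measured with 10 uM ATP, within the enzyme's linear range. Buffer: 50 mM imidazole pH 7.2, 50 mM KCl, 7 mM MgCl2, 0.01% Tween 20, 0.05% BSA; luminescence read after 8 min at ambient temperature.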
FLuc modulator – firefly luciferase modulation, counter-screen for miR-21 project | P08659 | 360,000 compounds, 6.9% hits | Potency, µM (highest dose often 57.5 µM), inactives show at the top dose activity change, negative = inhibition, most hits filed as inhibitors | purified FLuc, Km substrates, luminescence inhibition | AID 588342;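 note: plate controls were vehicle for no effect and reference inhibitor for full effect; nearly all actives have a fitted effect of over 55% in size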
Target sequence (P08659 whole entry, looked up): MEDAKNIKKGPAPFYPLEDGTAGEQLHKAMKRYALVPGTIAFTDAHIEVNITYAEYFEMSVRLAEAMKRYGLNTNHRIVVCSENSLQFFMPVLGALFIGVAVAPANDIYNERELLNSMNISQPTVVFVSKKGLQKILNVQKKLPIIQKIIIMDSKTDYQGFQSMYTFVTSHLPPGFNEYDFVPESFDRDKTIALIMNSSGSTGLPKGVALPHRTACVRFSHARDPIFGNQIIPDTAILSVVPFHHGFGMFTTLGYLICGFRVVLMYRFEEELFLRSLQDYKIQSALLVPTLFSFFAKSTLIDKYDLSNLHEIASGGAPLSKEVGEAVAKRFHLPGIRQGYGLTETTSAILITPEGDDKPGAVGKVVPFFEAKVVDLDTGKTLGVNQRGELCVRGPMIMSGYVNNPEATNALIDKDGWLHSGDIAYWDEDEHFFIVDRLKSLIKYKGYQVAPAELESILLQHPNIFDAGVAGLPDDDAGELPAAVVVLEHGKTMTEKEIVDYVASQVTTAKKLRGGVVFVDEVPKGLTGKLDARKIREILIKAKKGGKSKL
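Biochemical qHTS of compounds, final roughly 60 µM downward over six points, against 10 nM purified firefly luciferase using Km concentrations of substrates (10 uM D-luciferin, 10 uM ATP) in Tris acetate pH 7.5 buffer; luminescence output.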
NPC1 promoter act – activators of NPC1 promoter; Huh7 NPC1 promoter luciferase reporter, 24 h; Potency, µM (titrated, usually from 9.22 µM), inactives show at the highest dose activation, usual class: activators; 320,000 compounds, 2.4% hits; note: % of control where 0% means no effect; nearly all actives have a fitted effect of over 60% in size
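Stably transfected Huh7 (NPC1 promoter→luciferase), 1500 cells/well in Opti-MEM + 10% FBS, 2 h settle, then compound 24 h at 37 °C. Luminescence after 10 min with Amplite reagent.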
* marks the source's active call; other numbers are inactive results; ? = inconclusive; . = not tested or not shown; [ ] = remark or other dose. This is a sample that favours compounds with a hit; in the whole collection about 7.5% have one here. Calls come from the whole dose curve; as a rule, active = well fitted curve in the direction sought with a large enough effect; inconclusive = small, poorly fitted or top-dose-only effect, or another doubt; inactive = no such curve, though single readings can be large; an effect the other way counts as inactive or inconclusive. Potency is the fitted concentration of half-maximal effect.

SMILES	SMN2 splice up	ELG1 genotox	Rab9 promoter act	Luc counter	FLuc modulator	NPC1 promoter act
O=C(CSc1nc2ccccc2c(=O)n1-c1ccccc1Cl)NC1CCS(=O)(=O)C1 (stereo not drawn)	.	2%	-4%	.	5%	-2%
COc1cccc(CNC(=O)CSc2nc3ccccc3nc2Cc2ccc(C)cc2)c1OC	.	.	.	.	-3%	.
Cc1cc(C(=O)COC(=O)c2ccc[nH]c2=O)c(C)n1C	-28%	?	30%	-4%	9.5µM*	22%
COc1ccc(OCCOc2ccc(C)nc2[N+](=O)[O-])cc1	?	?	?	-4%	24µM*	?
C=CCN1C(=O)/C(=C\C=C2\N(C)c3ccccc3C2(C)C)SC1=S	-23%	-1%	-3%	-16%	-3%	-3%
Cc1ccc(N(Cc2ccccc2)C(=O)c2ccc(F)cc2)cc1	.	4%	0%	.	0%	2%
CC(=O)c1cccc(NC(=O)CN2CCc3cc4c(cc3C2C)OCCCO4)c1 (stereo not drawn)	.	-8%	5%	.	3%	-1%
CCCCN(CCCC)C(=S)N/N=C/c1c(C)[nH]n(-c2ccccc2)c1=O	-75%	-7%	-9%	1%	-3%	-8%
CCOc1ccc(/C=C2\SC(=S)N(CCC(=O)Nc3ccccc3C(=O)O)C2=O)cc1	.	6%	?	.	15µM*	2%
COc1ccc(C(=O)COC(=O)c2ccn(C)n2)cc1	.	?	?	.	17µM*	3.5µM*
COC(=O)c1ccccc1NC(=O)c1c(O)c2c([nH]c1=O)CCCC2	9%	2%	3%	-4%	21µM*	4%
CCOC(=O)c1cc(C(=O)Nc2ccc(C)c(F)c2)nn1C	42%	?	2.8µM*	-4%	7.6µM*	4µM*
COc1ccc(-c2cnc3c(-c4ccc(F)cc4)cnn3c2N)cc1	.	?	0.32µM*	.	0.6µM*	0.4µM*
CCc1nnc(NS(=O)(=O)c2ccc(N/C=C\C(=O)c3cccc4ccccc34)cc2)s1	10%	1%	-1%	3%	-5%	0%
O=c1cc(-c2ccc(C3CCCCC3)cc2)[nH][nH]1	9%	17%	1%	-1%	11µM*	4%
COc1ccc(C2C3=C(N=C4SCC(=O)N42)c2ccccc2CC3)cc1 (stereo not drawn)	-5%	?	23%	-13%	11µM*	29%
COCCCN1C(=O)c2oc3ccccc3c(=O)c2C12C(=O)N(C)c1ccccc12 (stereo not drawn)	-6%	.	.	.	0%	.
COc1ccc(-n2ncc3c(Nc4cccc(C)c4)ncnc32)cc1	?	?	4µM*	0%	11µM*	2.8µM*
CCOc1cc(C(=O)Nc2ccc(S(=O)(=O)Nc3onc(C)c3C)cc2)cc(OCC)c1OCC	.	-4%	.	.	.	.
COc1ccc(/C=C2\SC(=S)N(CCC(=O)N3CCCCC3)C2=O)cc1	.	-5%	-5%	.	?	-8%
O=C(NCCc1ccccc1)c1cnc(Cl)c(Cl)c1	.	13%	14%	.	24µM*	19%
O=C(Nc1ccc(NC(=O)C2CC2)cc1)c1cccs1	.	?	1.3µM*	.	13µM*	3.5µM*
O=C(NCCc1ccccc1)c1ccc2nc(-c3ccco3)c(-c3ccco3)nc2c1	-2%	-4%	7%	-2%	21µM*	0%
CCCc1ccc(OCc2nc(-c3ccc(NC(=O)c4cccs4)cc3)no2)cc1	?	?	?	-6%	13µM*	22%
CCOC(=O)c1ccc(NC(=O)CC2C(=O)N(c3cccc(OC)c3)C(=O)N2CCOC)cc1 (stereo not drawn)	4µM*	1%	-1%	-1%	-1%	-2%
SMILES	SMN2 splice up	ELG1 genotox	Rab9 promoter act	Luc counter	FLuc modulator	NPC1 promoter act
CCCN1C=CC(=C2C(=O)c3ccccc3C2=O)C=C1	-79%	-7%	0.0003µM*	4.5µM*	0.067µM*	3.2e-05µM*
COc1cc(/C=C2\C(=O)N(C)C(=S)N2C)ccc1O	7%	-2%	-5%	0%	-13%	0%
CC(C)Oc1ccc(C(=O)NCc2cccs2)cc1	22%	?	?	-2%	13µM*	30%
COc1ccc(C(=O)NC(=S)N2CCOCC2)cc1Br	.	13%	9%	.	-2%	10%
O=C1Nc2ccccc2S/C1=C\C(=O)N1CCCC1	13µM*	-19%	3.5µM*	?	12µM*	19%
COc1ccc(/C=C2\SC(=S)N(CC(=O)OCC(=O)Nc3ccc([N+](=O)[O-])cc3OC)C2=O)cc1	5%	3%	13%	-3%	24µM*	5%
COc1ccc(NC(=O)c2ccccc2NC(=O)c2ccccc2)cc1	.	6%	8%	.	?	16%
Cc1cccc(C)c1N=C1NN=C(c2ccccc2F)CS1	.	-5%	-4%	.	-26%	-3%
C[C@@](Cc1ccccc1)(C(=O)O)N1C(=O)c2ccc(C(=O)O)cc2C1=O	.	.	8%	.	?	1%
Cc1cccc(NC2=CC(c3cccc(Br)c3)N(c3cccc(C)c3)C2=O)c1 (stereo not drawn)	12%	.	.	.	0%	.
O=C(Cn1c(=O)c(CNc2ccccc2)cc2cc3c(cc21)OCCO3)Nc1ccccc1Cl	.	.	.	.	-7%	.
Fc1ccccc1CSc1nnc(-c2cccnc2)o1	?	?	3.2µM*	-3%	17µM*	4µM*
COc1cccc(Nc2nc(N)nc(CCl)n2)c1	.	-7%	-50%	.	21µM*	-41%
Cc1ccc(NC(=S)N2CCCCC2)cc1C	.	14%	26%	.	24µM*	-2%
COc1ccc(-c2cnnc(N/N=C/c3ccc(C)o3)n2)cc1	-3%	15%	-3%	0%	-3%	-6%
Cc1c(/C(O)=C2\C(=O)C(=O)N(CCN(C)C)C2c2cccs2)cnn1-c1ccccc1 (stereo not drawn)	-19%	-1%	4.5µM*	2%	?	2.5µM*
N/C(=N\OC(=O)c1ccco1)c1ccccn1	?	?	29%	13µM*	8.5µM*	20%
O=C(COC(=O)c1ccc2c(c1)OCCO2)Nc1ccc(F)cc1F	.	6%	.	.	.	.
COc1ccc(-c2cn(-c3ccc(C)cc3)c(S(=O)(=O)CC(=O)Nc3ccc(F)cc3)n2)cc1	28%	.	.	.	?	.
CCCCNC(=O)c1cnn2c(C)c(Cc3c(F)cccc3Cl)c(C)nc12	.	.	.	.	-14%	.
CN(C)[C@@H]1CCC[C@@H]1OC(=O)C(c1ccccc1)c1ccccc1	10%	-2%	-2%	-1%	11%	1%
Cc1ccc(NC(=O)CSc2nsc(SCC(=O)Nc3ccc(C)cc3C)c2C#N)c(C)c1	.	7%	-5%	.	4%	-6%
CCc1nnc(NC(=O)/C=C/c2ccco2)s1	13µM*	?	1.8µM*	3%	?	?
Cc1ccc(CNC(=O)c2cc(S(=O)(=O)N3CCCCC3)ccc2N2CCOCC2)cc1	.	-6%	-13%	.	-2%	1%
Cc1cc(C2=NNC(=NC3CCCCC3)SC2)c(C)n1-c1c(C)n(C)n(-c2ccccc2)c1=O	?	0%	-1%	-8%	-3%	-2%

Assay outcomes from PubChem BioAssay.
